Screen size: about 310,000 compounds; about 14,000 (4.5%) showed an effect of 50% or more. Effects have a minus sign here. This is one part of a sample in which strong results are shown more often than they occur.
target: human ether-à-go-go-related gene (hERG) potassium channel (human, UniProt Q12809); assay: primary screen, population patch clamp on CHO cells stably expressing hERG; higher = less effect of the substance
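Further: peak tail current of the secondary pulse compared with the same well before compound.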

Sequence of human ether-à-go-go-related gene (hERG) potassium channel (Q12809 whole entry, looked up): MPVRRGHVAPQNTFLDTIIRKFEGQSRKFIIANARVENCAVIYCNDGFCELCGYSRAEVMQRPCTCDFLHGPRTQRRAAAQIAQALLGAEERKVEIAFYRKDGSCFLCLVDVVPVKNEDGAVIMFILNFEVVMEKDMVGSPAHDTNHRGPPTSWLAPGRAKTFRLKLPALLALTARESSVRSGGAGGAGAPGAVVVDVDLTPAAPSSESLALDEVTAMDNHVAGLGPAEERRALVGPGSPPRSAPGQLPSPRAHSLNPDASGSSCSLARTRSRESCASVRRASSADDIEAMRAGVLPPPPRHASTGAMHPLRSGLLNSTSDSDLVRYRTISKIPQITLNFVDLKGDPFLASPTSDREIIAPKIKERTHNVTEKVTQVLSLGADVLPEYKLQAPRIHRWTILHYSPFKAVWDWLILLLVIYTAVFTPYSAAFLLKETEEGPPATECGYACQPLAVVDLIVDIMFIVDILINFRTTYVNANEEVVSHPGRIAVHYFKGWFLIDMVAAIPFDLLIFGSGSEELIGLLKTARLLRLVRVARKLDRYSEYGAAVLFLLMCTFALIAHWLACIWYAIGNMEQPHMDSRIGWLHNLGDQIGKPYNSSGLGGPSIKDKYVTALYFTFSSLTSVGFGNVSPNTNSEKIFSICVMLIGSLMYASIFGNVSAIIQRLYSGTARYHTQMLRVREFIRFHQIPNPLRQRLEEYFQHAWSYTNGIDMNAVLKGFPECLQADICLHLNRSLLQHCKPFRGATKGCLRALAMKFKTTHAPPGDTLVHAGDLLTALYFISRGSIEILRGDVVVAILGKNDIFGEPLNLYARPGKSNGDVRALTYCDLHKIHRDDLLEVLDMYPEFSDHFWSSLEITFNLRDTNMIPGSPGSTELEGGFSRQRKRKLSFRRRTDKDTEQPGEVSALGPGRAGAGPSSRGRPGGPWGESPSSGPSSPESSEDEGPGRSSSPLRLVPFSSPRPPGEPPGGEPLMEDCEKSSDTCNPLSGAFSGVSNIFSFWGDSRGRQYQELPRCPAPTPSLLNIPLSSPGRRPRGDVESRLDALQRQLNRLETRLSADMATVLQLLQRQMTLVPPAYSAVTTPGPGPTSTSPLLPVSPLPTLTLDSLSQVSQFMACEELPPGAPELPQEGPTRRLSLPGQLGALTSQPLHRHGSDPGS

In order of falling “hERG current change (%, negative = inhibition) at 10uM” value:
1. COc1cccc(C(=O)Oc2ccc3ccc(=O)oc3c2)c1  42.3%
2. O=C(CSc1ccc(Cl)cc1)Nc1ccc(N2CCN(c3ccccc3)CC2)c(F)c1  24.9%
3. CN(C(=O)COC(=O)CNS(=O)(=O)/C=C/c1ccccc1)C1CCS(=O)(=O)C1 (stereo not drawn)  23.3%
4. COc1ccccc1NC(=S)N1CC(C)OC(C)C1 (stereo not drawn)  19.5%
5. CSc1ccccc1OCc1cc(C(=O)NCCCc2ccccc2)no1  12.9%
6. Cc1ccc2c(CN(C)Cc3cccc(Cl)c3)cc(=O)oc2c1C  12%
7. C=CCn1c(O)c(C(CC)=Nc2cccc(C(=O)O)c2)c(=O)[nH]c1=O  11.6%
8. O=[N+]([O-])c1ccc(S(=O)(=O)NCCN2CCOCC2)cc1  11.2%
9. CCN(CC)S(=O)(=O)c1ccc(S(=O)(=O)N2CCN(CCC#N)CC2)cc1  8.45%
10. COCCNc1oc(-c2ccc(C)cc2)nc1C#N  8.26%
11. C=CCSc1ncccc1C(=O)NCCc1ccc(Cl)cc1  6.54%
12. CCN1C(=NCCCCO)N[C@@H](c2cccc(C(F)(F)F)c2)C(C(=O)OC)=C1C  5.89%
13. CC(C)(C)OC(=O)CNC(=O)c1nc[nH]c1C(=O)NCC(=O)OC(C)(C)C  3.98%
14. COC(=O)C1=C(C)N(Cc2ccccc2)C(=S)N[C@H]1c1ccccc1  -2.64%
15. O=S(=O)(Nc1nc2ccc(S(=O)(=O)N3CCCC3)cc2s1)c1ccc(F)cc1  -2.68%
16. CN(C)CCCN(C(=O)CCc1ccccc1)c1nc2ccc(Br)cc2s1.Cl  -3.24%
17. N#Cc1ccc(OCC(=O)Nc2ccc3[nH]c(=O)[nH]c3c2)cc1  -4.57%
18. O=S(=O)(NCCN1CCCC1)c1ccc(Br)cc1  -8.08%
19. CN(c1ccccc1C(=O)N1CCCC1)S(C)(=O)=O  -9.73%
20. COC1=CC(=O)C[C@@H](C)[C@]12Oc1c(Cl)c(OC)cc(OC)c1C2=O  -9.99%
21. Cc1oc2cc(O)ccc2c(=O)c1Oc1ccccc1  -10.2%
22. COc1cccc(N2CCN(C(=O)CN(C)S(=O)(=O)c3ccc4c(c3)c(=O)n(C)c(=O)n4C)CC2)c1  -10.8%
23. COC(=O)C1=C(C)N(Cc2ccccc2)C(=O)N[C@H]1c1ccc(Br)cc1  -10.9%
24. Cc1cccc2sc(N(CCCN(C)C)C(=O)CN3C(=O)c4ccccc4C3=O)nc12.Cl  -11.2%
25. COC(=O)C1=C(C)N(Cc2ccccc2)C(=O)N[C@H]1c1ccccc1  -13.5%
26. CC1CCCN(CC(=O)Nc2cccc([N+](=O)[O-])c2)C1 (stereo not drawn)  -16.7%
27. COCCN=C1N[C@@H](c2ccccc2)C(C(=O)OC)=C(C)N1Cc1ccccc1  -16.8%
28. Cc1ccc(-n2c(SCC(=O)N3CCOCC3)nnc2-c2cccnc2)cc1C  -16.9%
29. O=C(CSc1nnc(COc2ccc(Br)cc2)o1)N1CCOCC1  -17%
30. COC(=O)C1=C(C)N(CC2CC2)C(=NCc2cc(OC)c(OC)c(OC)c2)N[C@H]1c1ccccc1  -17.5%
31. COC(=O)c1ccc(OCCCCN2CC(C)OC(C)C2)cc1.O=C(O)C(=O)O (stereo not drawn)  -20%
32. Cc1ccc(S(=O)(=O)N(CCC#N)CCN2CCCC2)cc1  -21.9%
33. Cc1ccc(OC(=O)CCS(=O)(=O)c2ccc(C)cc2)cc1  -24.4%
34. CN(C)CCCN(C(=O)CCc1ccccc1)c1nc2ccc(Cl)cc2s1.Cl  -24.4%
35. COc1cc(NC(=O)c2ccc(-c3ccc(Br)cc3)o2)ccc1NC(=O)C(C)C  -26.1%
36. CCN(CC1COc2ccccc2O1)C(=O)CN1C(=O)NC(C)(c2ccc(C)cc2)C1=O (stereo not drawn)  -28.8%
37. CN(C)CCN(C(=O)CCc1ccccc1)c1nc2c(F)cc(F)cc2s1.Cl  -33.4%
38. CC1CC(C)CN(CCCOc2ccccc2[N+](=O)[O-])C1.O=C(O)C(=O)O (stereo not drawn)  -35.5%
39. CCN1C(=NCc2cccc(Cl)c2)N[C@@H](c2cccc(F)c2)C(C(=O)OC)=C1C  -41.4%
40. CC1CN(CCCCOc2ccc(F)cc2)CC(C)O1.O=C(O)C(=O)O (stereo not drawn)  -42.7%
41. COC(=O)C1=C(C)N(Cc2ccccc2)C(=NCCCCO)N[C@H]1CCc1ccccc1  -43.3%
42. CC1CN(CCOc2ccc([N+](=O)[O-])cc2)CC(C)O1.O=C(O)C(=O)O (stereo not drawn)  -46.2%
43. COC(=O)C1=C(C)N(Cc2ccccc2)C(=NCCCCO)N[C@H]1c1ccccc1  -53.2%
44. Cc1cccc2sc(N(CCCN(C)C)C(=O)CCc3ccccc3)nc12.Cl  -54.1%
45. COCCN=C1N[C@@H](c2ccc(Br)cc2)C(C(=O)OC)=C(C)N1Cc1ccccc1  -55.3%
46. COC(=O)C1=C(C)N(Cc2ccccc2)C(=NCC(C)C)N[C@H]1c1ccccc1  -55.9%
47. Cc1ccc2nc(N(CCCN(C)C)C(=O)CCc3ccccc3)sc2c1.Cl  -66%
48. CN(C)CCCN(C(=O)CCc1ccccc1)c1nc2ccc(F)cc2s1.Cl  -70.1%
49. CC1CN(CCCOc2ccc([N+](=O)[O-])cc2)CC(C)O1.O=C(O)C(=O)O (stereo not drawn)  -71.6%
50. COC(=O)C1=C(C)N(CC2CC2)C(=NCc2cccc(Cl)c2)N[C@H]1c1ccccc1  -72.3%
51. CC1CCCN(CCCOc2ccc([N+](=O)[O-])cc2)C1.O=C(O)C(=O)O (stereo not drawn)  -74.7%
52. O=[N+]([O-])c1ccc(-c2ccc(S(=O)(=O)NCCN3CCCC3)cc2)cc1  -77.7%
53. CC1CC(C)CN(CCCCOc2ccc([N+](=O)[O-])cc2)C1.O=C(O)C(=O)O (stereo not drawn)  -78.8%
54. N#CCCN(CCN1CCCC1)S(=O)(=O)c1ccc(-c2ccc([N+](=O)[O-])cc2)cc1  -79.1%
